NPR1 activator: GC-A (human) enzyme activation. P16066. 370,000 tested, 0.14% active. activation, % at 10 µM. HEK293 GC-A cells, cGMP TR-FRET, EC30 ANP; 0% at EC30 ANP, 100% saturating ANP. AID 1671463; in the data active = activation above about 40%
Rev-erbA mod: Rev-erb alpha (human) modulation; P20393; Rev-erbα–FITC-DNA binding, fluorescence polarization, 90 min; activity, % at 10 µM; 370,000 tested, 0.79% active; AID 1259318;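 active = activity above about 14%, limit read from the data; passing the limit was not always enough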
GC-B act: GC-B (human) receptor activation. activation, % at 10 µM. 370,000 tested, 0.11% active. HEK293-GC-B cells, CNP EC30, cGMP TR-FRET; 0% at EC30 CNP, 100% saturating CNP. P20594;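 active = activation at 10 µM reaching about 35% in either raw or pattern-adjusted values, limit read from the data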
V-ATPase pH: alters yeast V-ATPase proton transport. S. cerevisiae, pHLuorin cytosolic pH fluorescence. 350,000 tested, 0.37% active. response, % at 10 µM; in the data active = response mostly above about 7.3%, no sharp cut-off; inactive = mostly below about 5.4%; note: actives read high
PG9 binder: binds the HIV-1 gp120 antibody PG9; AID 624416; 360,000 tested, 0.43% active; TR-FRET gp120-PG9 antibody binding; inhibition, % at 6.7 µM; in the data active = inhibition above about 8.5%
NR1D1 mod conf: confirmation of modulators of human Rev-erb alpha DNA binding; 3,000 tested, 61% active; Rev-erb alpha FITC-DNA binding, fluorescence polarization, 90 min; activation, % at 25 µM; shares compounds with Rev-erbA mod;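 active = activation at or above a set limit, or at least 3 SD above the negative control mean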
RORg counter: counter-screen for Rev-erb alpha modulators: RORgamma DNA binding | shares compounds with Rev-erbA mod | purified RORgamma protein-FITC-DNA binding, fluorescence polarization | IC50, µM | 910 tested, 8% active;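 active = Compounds whose fitted half-maximal concentration for disrupting protein-DNA binding is below 10 micromolar; the record names Rev-erb in its text, so the target is in doubt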
Large screens that a line does not name were inactive (follow-up assays come after a bar, where shown). Shown are actives, neighbours in structure and some others; about 1.6% of the full set was active somewhere.

Cc1ccccc1-c1nc2sc(C)c(C)c2c(=O)o1	Rev-erbA mod 18 | NR1D1 mod conf inactive
O=C1CSc2ccc(C(=O)N3CCCC(C(=O)N4CCCN(Cc5ccccc5)CC4)C3)cc2N1 (stereo unspecified)	none (no result: V-ATPase pH, PG9 binder)
C=CCn1c(=O)c(C(=O)NC2CC2)c(O)c2cc(OC)c(OC)cc21	none
CCOC(=O)N1CCN(c2ncnc3c2oc2nc(C(C)C)c4c(c23)CCC4)CC1	Rev-erbA mod 45 | NR1D1 mod conf 84 | RORg counter inactive
COCCCn1c(C(=O)NCCC2=CCCCC2)cc2c(=O)n3cccc(C)c3nc21	Rev-erbA mod 62 | NR1D1 mod conf 40 | RORg counter inactive
Cc1cccc(NC(=O)Nc2cnccn2)c1C	Rev-erbA mod 18 | NR1D1 mod conf inactive
CCN(CC)C(=O)CSc1nc2cc3c(cc2c(=O)n1Cc1ccc(OC)cc1)OCO3	Rev-erbA mod 31 | NR1D1 mod conf 38 | RORg counter inactive
O=C(C1CCC(Cn2c(=S)[nH]c3ccccc3c2=O)CC1)N1CCN(c2ccccc2)CC1 (stereo unspecified)	none
COC(=O)[C@H]1C[C@@]2(N3CCCCC3)c3ccccc3N[C@H]2N1S(=O)(=O)c1ccc(C)cc1	none (no result: V-ATPase pH, PG9 binder)
COc1nc(-c2ccccc2)ccc1-c1noc(-c2cccnc2)n1	Rev-erbA mod 35 | NR1D1 mod conf inactive
O=C1NC(Cc2ccccc2)c2nc3ccc(Cl)cc3c(=O)n2-c2ccc(Cl)cc21 (stereo unspecified)	none (no result: V-ATPase pH)
COc1ccc(CNC(=O)c2sc3nc(C)c(Cl)c(C)c3c2N)cc1	none (no result: V-ATPase pH, PG9 binder)
CC(=O)CC[C@H]1CC[C@]2(CCCN(C(=O)c3ccc4ccccc4n3)C2)O1	none (no result: V-ATPase pH, PG9 binder)
CCOc1ccc(NS(=O)(=O)c2cc(OC)ccc2OC)cc1	none
O=c1ccc(-c2ccc(S(=O)(=O)N3CCCCC3)o2)n[nH]1	none
Cc1ccc(OCC(=O)NNC(=O)CSc2ncnc3sc(C)c(C)c23)cc1	Rev-erbA mod 52 | NR1D1 mod conf inactive
Cc1cc(NC(=O)CSc2nc3cc(C)c(C)cc3cc2C)no1	Rev-erbA mod 85 | NR1D1 mod conf 48 | RORg counter inactive
N#CCSc1nnc(-c2sc3ccccc3c2Cl)o1	none
Cc1ccc(Cn2ncc(Cl)c(Cl)c2=O)cc1	none
O=C1NC(Cc2ccccc2)c2nc3ccc(Cl)cc3c(=O)n2-c2cc3ccccc3cc21 (stereo unspecified)	Rev-erbA mod 22 | NR1D1 mod conf inactive
O=C1/C(=C\c2c(NCCOCCO)nc3ccccn3c2=O)SC(=S)N1Cc1ccco1	Rev-erbA mod 33 | NR1D1 mod conf inactive
Cc1cc2oc(=O)cc(-c3ccccc3)c2c(C)c1-c1ccc(O)cc1	Rev-erbA mod 17 | NR1D1 mod conf inactive
COC(=O)C1CN(Cc2cn(CCOC(C)=O)nn2)CCS(=O)(=O)N1Cc1ccc(Cl)cc1 (stereo unspecified)	none (no result: V-ATPase pH, PG9 binder)
COc1ccc(NC(=O)CSc2nc3ccccc3cc2Cc2ccccc2)cc1	Rev-erbA mod 27 | NR1D1 mod conf 22
CC#CC(=O)N[C@H]1CC[C@@]23CCCN2C(=O)CCC[C@H]3[C@H]1C	none (no result: V-ATPase pH, PG9 binder)
CCOc1ccc(-c2nnc3ccc(SCC(=O)Nc4nc5ccc(C)cc5s4)nn23)cc1	Rev-erbA mod 34 | NR1D1 mod conf 34 | RORg counter inactive
C=CCN1C(=O)/C(=C2/Sc3ccc(OC)cc3N2C)SC1=NCc1ccccc1	Rev-erbA mod 55 | NR1D1 mod conf 47 | RORg counter inactive
CCOC(=O)/C(C#N)=C/Nc1cc(C(=O)OCC)cc2c(OC)c(OC)ccc12	Rev-erbA mod 31 | NR1D1 mod conf inactive
O=c1ccnc(SCc2ccccc2Cl)[nH]1	none
COc1cccc(N2CCN(CC(=O)NCc3cccc(OC)c3OC)CC2)c1	none (no result: V-ATPase pH, PG9 binder)
O=C1c2cnc3nc(SCc4cccc(Cl)c4)nn3c2CC2c3ccccc3CCN12 (stereo unspecified)	Rev-erbA mod 34 | NR1D1 mod conf inactive
CCN1/C(=C\c2ccc3cc(C)ccc3[n+]2CC)Sc2cc(C)c(C)cc21	none
CCOC(=O)c1c(C)nc2sc3c(=O)n(-c4ccc(OC)cc4)nnc3c2c1-c1ccc(OC)cc1	none
COc1ccccc1C(=O)N(NC(=O)Oc1ccccc1)C(C)(C)C	none
Cn1cc(C2=C(c3ccc(Cl)cc3Cl)C(=O)NC2=O)c2ccccc21	Rev-erbA mod 36 | NR1D1 mod conf 20
O=[N+]([O-])c1ccc(NCCCN2CCC(C(O)(c3ccccc3)c3ccccc3)CC2)cc1	none (no result: V-ATPase pH, PG9 binder)
O=C(NCCCN1CCN(c2ccc(F)cc2)CC1)Nc1ccccc1	none (no result: V-ATPase pH, PG9 binder)
COc1ccc(-c2[nH]ncc2-c2ccc(Cl)cc2)c(O)c1	none
O=C(NN1C(=O)/C(=C\c2ccc(O)c([N+](=O)[O-])c2)SC1=S)c1ccccc1Cl	Rev-erbA mod 28 | NR1D1 mod conf inactive
Cc1ccnc(N2CCC(C(=O)Nc3ccc(Oc4ccccc4)cc3)CC2)n1	Rev-erbA mod 24 | NR1D1 mod conf inactive
Cc1cccc(N2CCN(C(=O)CCCn3c(=S)[nH]c4cc5c(cc4c3=O)OCO5)CC2)c1C	Rev-erbA mod 24 | NR1D1 mod conf 20
C[C@@H]1CCN(C2CC2)S(=O)(=O)c2ccc(N3CC[C@H](O)C3)cc2O1	none (no result: V-ATPase pH, PG9 binder)
COC(=O)C[C@@H]1CC[C@H]2[C@@H](COc3ccc(NC(=O)c4ccc(Cl)cc4)cc3C(=O)N2C)O1	none (no result: V-ATPase pH, PG9 binder)
Cc1ccc(-c2nc(C3CCCN(S(=O)(=O)c4cccs4)C3)no2)cc1 (stereo unspecified)	none (no result: V-ATPase pH, PG9 binder)
N#Cc1nnn2c1nc(N)c1c(Cl)cccc12	Rev-erbA mod 37 (no result: V-ATPase pH) | NR1D1 mod conf 15
Cc1cc(C(=O)OCCCN(C)C2CN(Cc3cn(Cc4ccccc4C(F)(F)F)nn3)S(=O)(=O)C2)no1 (stereo unspecified)	none (no result: V-ATPase pH, PG9 binder)
CCCC[C@@H](CC)COC(=O)C(C#N)=C(c1ccccc1)c1ccccc1	none (no result: NPR1 activator, GC-B act, V-ATPase pH, PG9 binder)
Cc1ccc(C)c2nc(SCC(=O)N3CCCc4ccccc43)c(C#N)cc12	Rev-erbA mod 60.6 | NR1D1 mod conf 72.2 | RORg counter inactive
COc1ccc(NC(=O)CSc2nc(N)c(C#N)cc2C#N)cc1	Rev-erbA mod 61 | NR1D1 mod conf 65 | RORg counter inactive
